Measured values from PubChem BioAssay (Tox21).
Records with an inconclusive call do not appear. The source made the active and inactive calls. Unless noted, the call rests on the fitted dose curve; in most records, active means well fitted curve in the direction sought with a large enough effect in the repeat runs; inconclusive means weak or mixed curves; inactive means no such curve, though single readings can be large; an effect the other way counts as inactive or inconclusive.

Legend:
[1] = qHTS assay to identify small molecule antagonists of the androgen receptor (AR) signaling pathway using the MDA cell line in the presence of 0.5 nM R1881 - cell viability counter screen (AID 1259242); further: nearly all actives have a fitted effect of over 45% in size
Procedure, shortened: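 Cytotoxicity toward MDA-kb2 cells is measured by CellTiter-Fluor live-cell protease fluorescence after 16 hr compound exposure at 37C in the presence of 0.5 nM R1881 stimulator.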

[2] = target: Estrogen receptor (Homo sapiens) (UniProt P03372); assay: qHTS assay to identify small molecule antagonists of the estrogen receptor alpha (ER-alpha) signaling pathway using the BG1 cell line in the presence of 0.1 nM 17-beta-estradiol (AID 1259244); further: nearly all actives have a fitted effect of over 50% in size
Procedure, shortened: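 After 5 days in hormone-depleted medium (charcoal-stripped serum, no phenol red), VM7Luc4E2 cells were seeded, incubated 24 h, then co-treated with compound and 0.1 nM (final) estradiol for 22 h before luminescence detection.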

[3] = qHTS assay to identify small molecule HDAC inhibitors (AID 1259364); further: top concentration of the series differs between compounds; nearly all actives have a fitted effect of over 45% in size
Procedure, shortened: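 Homogeneous cell-based luminescent assay of endogenous class I/II HDAC activity; HCT-116 cells, 2 h compound exposure, 30 min HDAC-Glo development at RT.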

[4] = qHTS assay to identify small molecule HDAC inhibitors - cell viability counter screen (AID 1259365); further: series mostly up to about 92 µM; nearly all actives have a fitted effect of over 50% in size
Procedure, shortened: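 Cytotoxicity was gauged in wild-type HCT-116 cells after a brief 2hr treatment with DMSO-dissolved compounds at 37C and 5% CO2, using CellTiter-Glo luminescence developed for 30min at room temperature.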

[5] = qHTS assay to identify small molecule agonists of the sonic hedgehog signaling (Shh) pathway - cell viability counter screen (AID 1259366); further: nearly all actives have a fitted effect of over 50% in size; further: potency means the concentration at half of the fitted maximal effect
Procedure, shortened: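 Stable Gli1-Luc NIH/3T3 clone, 2,000 cells/well. Compound exposure 24hr at 37C. Read-out: CellTiter-Fluor fluorescence.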

[6] = qHTS assay to identify small molecule agonists of the sonic hedgehog signaling (Shh) pathway (AID 1259368; calls by dose curve;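 further: NIH/3T3-derived 3T3Gli1-Luc cells carrying a stable Gli1-driven firefly luciferase reporter; series mostly up to about 92 µM; nearly all actives have a fitted effect of over 15% in size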)
Procedure, shortened: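 Steps: seed 3T3 Gli1-Luc cells, incubate 4 hr at 37 C, pin-transfer compounds in DMSO alongside a positive control, incubate 24 hr, add luciferase detection reagent, wait 30 min at room temperature, read luminescence.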

[7] = qHTS assay to identify small molecule agonists of the androgen receptor (AR) signaling pathway in the presence of an antagonist - cell viability counter screen (AID 1259379);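 further: MDA-kb2 human breast cancer cells carrying an MMTV luciferase reporter; series mostly up to about 92 µM; nearly all actives have a fitted effect of over 25% in size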
Procedure, shortened: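 Fluorescence from CellTiter-Fluor, added after 15 hr and read 1 hr later, gave cell viability. Cells were MDA-kb2 exposed to compounds (15 concentrations) in the presence of 3.0uM nilutamide at 37C, 0% CO2.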

[8] = qHTS assay to identify small molecule antagonists of the estrogen receptor beta (ER-beta) signaling pathway - cell viability counter screen (AID 1259382); further: series mostly up to about 92 µM; nearly all actives have a fitted effect of over 55% in size
Procedure, shortened: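 Following a 6 hr plating period, HEK293T cells carrying a UAS-driven beta-lactamase reporter under ER-beta control received compounds and 1nM E2 (final). After 16 hr at 37C and 2 hr substrate loading, CellTiter-Glo luminescence indicated viability.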

[9] = target: Estrogen receptor (Homo sapiens) (UniProt P03372); assay: qHTS assay to identify small molecule agonists of the estrogen receptor alpha (ER-alpha) signaling pathway in the presence of an antagonist (AID 1259383; calls by dose curve; further: top concentration of the series differs between compounds; nearly all actives have a fitted effect of over 15% in size)
Procedure, shortened: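 Cells are hormone-deprived for 5 days (charcoal-stripped FBS, no phenol red), plated for 24hr, spiked with 10.0nM ICI-182,780, then dosed at 15 concentrations. After 22hr at 37C, ONE-Glo luminescence reports ERE-luciferase activity.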

[10] = qHTS assay to identify small molecule agonists or antagonists of the thyroid stimulating hormone receptor (TSHR) signaling pathway - wild type cell line counter screen (AID 1259384; calls by dose curve)
Procedure, shortened: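 Wild-type HEK293 cells were plated 18 h at 37 C/5% CO2, pin-dosed with compound plus Ro20-1724 medium, held 30 min at room temperature, then given cAMP-d2 and anti-cAMP-cryptate; fluorescence was read after 1 h. Fifteen concentrations, triplicate.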

[11] = qHTS assay to identify small molecule agonists of the estrogen receptor alpha (ER-alpha) signaling pathway in the presence of an antagonist - cell viability counter screen (AID 1259386);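 further: series mostly up to about 92 µM; cells exposed to compounds for 22 h at 37 °C before the viability read; nearly all actives have a fitted effect of over 30% in size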
Procedure, shortened: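 Cells are starved of estrogens for 5 days in charcoal-stripped serum, seeded for 24hr and co-treated with ICI-182,780 (10.0nM final) and test compounds. After 22hr at 37C, viability is read as CellTiter-Fluor fluorescence.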

[12] = target: Estrogen receptor beta (Homo sapiens) (UniProt Q92731); assay: qHTS assay to identify small molecule agonists of the estrogen receptor beta (ER-beta) signaling pathway (AID 1259377; active means well fitted activation curve with a large enough effect in the signal ratio in the repeat runs, not every such curve was filed as active; the % refers to the signal ratio)
Procedure, shortened: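 Measured by fluorescence intensity from a B/G FRET beta-lactamase substrate (2 h, room temperature) in ER-beta-UAS-bla HEK293T cells treated with DMSO-dissolved compounds for 16 hr at 37C and 5% CO2.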

[13] = qHTS assay to identify small molecule agonists of the estrogen receptor beta (ER-beta) signaling pathway - cell viability counter screen (AID 1259380); further: nearly all actives have a fitted effect of over 30% in size; further: potency means the concentration at half of the fitted maximal effect
Procedure, shortened: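 Same-well viability counter screen. Cells: ER-beta-UAS-bla HEK293T, plated 6 hr before compound, in 2% charcoal-stripped FBS. Compound exposure 16 hr, 37C; viability by CellTiter-Glo luminescence after 30 min at room temperature.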

[14] = target: Thyrotropin receptor (Homo sapiens) (UniProt P16473); assay: qHTS assay to identify small molecule antagonists of the thyroid stimulating hormone receptor (TSHR) signaling pathway (AID 1259385; calls by dose curve; further: nearly all actives have a fitted effect of over 20% in size; further: potency means the concentration at half of the fitted maximal effect)
Procedure, shortened: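 TSHR-HEK293 cells were plated and held 18 h at 37C/5% CO2, then given compound plus Ro20-1724 and stimulated with TSH at 1.5 ng/mL final. After 30 min at room temperature, cAMP was detected with cAMP-d2/anti-cAMP-cryptate (1 h) by fluorescence.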

[15] = qHTS assay to identify small molecule phospholipidosis (PLD) inducers (AID 1259344; active means well fitted curve in the direction sought with a large enough effect; an effect the other way counts as inactive or inconclusive)
Procedure, shortened: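 HepG2 cells on collagen I, attached 4 h at 37 C, were co-treated with compound and LipidTOX Red dye for 24 h at 37 C, then fixed with paraformaldehyde plus Hoechst 33342 and imaged by high-content microscopy for phospholipid accumulation.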

[16] = qHTS assay to identify small molecule antagonists of the sonic hedgehog signaling (Shh) pathway - cell viability counter screen (AID 1259367); further: nearly all actives have a fitted effect of over 55% in size; further: potency means the concentration at half of the fitted maximal effect
Procedure, shortened: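 NIH/3T3-derived Gli1-Luc reporter cells (2,000 per well) rested 4 hr at 37 C, then received DMSO compounds plus conditioned medium. After 23 hr of treatment, CellTiter-Fluor was added for 1 hr at 37C and fluorescence read.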

[17] = qHTS assay to identify small molecule antagonists of the sonic hedgehog signaling (Shh) pathway (AID 1259369; calls by dose curve; further: nearly all actives have a fitted effect of over 45% in size)
Procedure, shortened: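 Inhibition of Shh signalling is measured as reduced Gli1-response-element firefly luciferase output in an NIH/3T3-derived stable reporter clone stimulated with conditioned medium for 24hr.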

[18] = target: Estrogen receptor beta (Homo sapiens) (UniProt Q92731); assay: qHTS assay to identify small molecule antagonists of the estrogen receptor beta (ER-beta) signaling pathway (AID 1259378; active means well fitted inhibition curve with a large enough effect in the signal ratio in the repeat runs, not every such curve was filed as active; the % refers to the signal ratio)
Procedure, shortened: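 ER-beta-UAS-bla HEK293T (GripTite) cells in 2% charcoal-stripped FBS medium were preincubated 6 hr at 37C, dosed with compound, then stimulated with 1 nM E2 (final) for 16 hr; beta-lactamase reporter read by B/G FRET fluorescence after 2 hr substrate loading.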
On the % scale 0 is the no-effect control and ±100 the full control effect.

Sequence of Estrogen receptor (Homo sapiens) (P03372 whole entry, looked up): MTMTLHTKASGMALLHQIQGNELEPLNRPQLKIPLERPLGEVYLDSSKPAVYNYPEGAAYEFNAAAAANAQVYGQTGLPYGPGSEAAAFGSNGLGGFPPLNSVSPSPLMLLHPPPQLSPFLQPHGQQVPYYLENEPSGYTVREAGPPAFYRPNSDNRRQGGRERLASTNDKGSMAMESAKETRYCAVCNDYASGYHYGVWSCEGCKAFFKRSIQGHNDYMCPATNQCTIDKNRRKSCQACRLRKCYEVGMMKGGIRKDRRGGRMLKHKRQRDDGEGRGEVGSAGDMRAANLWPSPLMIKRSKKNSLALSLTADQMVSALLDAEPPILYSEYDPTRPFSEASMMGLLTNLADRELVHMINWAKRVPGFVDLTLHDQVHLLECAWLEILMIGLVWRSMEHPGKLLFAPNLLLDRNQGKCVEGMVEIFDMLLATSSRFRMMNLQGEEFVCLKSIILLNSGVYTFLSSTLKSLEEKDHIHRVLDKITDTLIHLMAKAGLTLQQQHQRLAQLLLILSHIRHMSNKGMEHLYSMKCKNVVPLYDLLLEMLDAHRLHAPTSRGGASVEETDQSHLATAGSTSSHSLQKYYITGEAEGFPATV
Sequence of Estrogen receptor beta (Homo sapiens) (Q92731 whole entry, looked up): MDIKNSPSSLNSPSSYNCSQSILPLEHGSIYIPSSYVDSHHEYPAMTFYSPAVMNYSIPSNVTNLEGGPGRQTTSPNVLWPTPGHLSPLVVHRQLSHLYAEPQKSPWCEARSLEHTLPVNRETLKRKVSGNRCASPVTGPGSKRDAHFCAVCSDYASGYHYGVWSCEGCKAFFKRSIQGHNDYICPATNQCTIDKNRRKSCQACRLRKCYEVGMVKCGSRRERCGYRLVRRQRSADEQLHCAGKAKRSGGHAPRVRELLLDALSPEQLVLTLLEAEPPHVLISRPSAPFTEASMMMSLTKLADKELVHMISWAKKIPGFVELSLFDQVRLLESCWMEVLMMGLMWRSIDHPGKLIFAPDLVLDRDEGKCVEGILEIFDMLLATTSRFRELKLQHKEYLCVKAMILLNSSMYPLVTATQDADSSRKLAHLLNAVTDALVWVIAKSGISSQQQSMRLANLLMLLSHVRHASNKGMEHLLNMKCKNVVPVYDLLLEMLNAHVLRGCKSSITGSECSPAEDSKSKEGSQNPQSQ
Sequence of Thyrotropin receptor (Homo sapiens) (P16473 whole entry, looked up): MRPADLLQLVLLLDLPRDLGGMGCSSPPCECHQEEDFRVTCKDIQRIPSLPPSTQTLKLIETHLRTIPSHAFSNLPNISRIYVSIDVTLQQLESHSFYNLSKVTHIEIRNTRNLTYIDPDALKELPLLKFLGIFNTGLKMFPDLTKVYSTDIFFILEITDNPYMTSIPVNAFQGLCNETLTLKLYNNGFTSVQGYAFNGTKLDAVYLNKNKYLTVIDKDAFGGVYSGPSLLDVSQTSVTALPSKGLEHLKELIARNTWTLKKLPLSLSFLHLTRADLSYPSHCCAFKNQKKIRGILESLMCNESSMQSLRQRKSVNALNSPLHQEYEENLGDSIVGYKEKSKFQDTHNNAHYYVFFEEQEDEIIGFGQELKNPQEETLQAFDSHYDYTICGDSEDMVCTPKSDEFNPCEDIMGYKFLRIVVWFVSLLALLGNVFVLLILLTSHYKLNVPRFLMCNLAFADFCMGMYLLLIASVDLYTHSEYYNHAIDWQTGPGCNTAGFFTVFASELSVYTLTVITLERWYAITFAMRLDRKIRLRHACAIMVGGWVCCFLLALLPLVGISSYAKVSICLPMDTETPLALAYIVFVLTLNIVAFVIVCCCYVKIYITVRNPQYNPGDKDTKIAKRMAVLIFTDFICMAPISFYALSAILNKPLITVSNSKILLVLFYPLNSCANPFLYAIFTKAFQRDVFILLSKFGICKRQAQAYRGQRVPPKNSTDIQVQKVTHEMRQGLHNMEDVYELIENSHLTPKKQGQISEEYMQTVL

O=C(Oc1ccccc1)Oc1ccccc1
inactive: Potency [1] | Potency [2] | Potency [3] | Potency [4] | Potency [5] | Potency [6] | Potency [7] | Potency [8] | Potency [9] | outcome [10] | Potency [11]

CCCCN(CCCC)CC(O)c1cc(Cl)cc2c1-c1ccc(Cl)cc1/C2=C/c1ccc(Cl)cc1 (stereo unspecified)
active: Potency [5] 26.6 µM | Potency [13] 29.8 µM
inactive: Potency [1] | Potency [2] | Potency [3] | Potency [4] | Potency [6] | Potency [12] | Potency [7] | Potency [9] | Potency [14]

CC(C)(C)C1CCC(=O)CC1
inactive: Potency [1] | Potency [2] | Potency [3] | Potency [4] | Potency [6] | Potency [12] | Potency [7] | Potency [13] | Potency [8] | Potency [9] | outcome [10] | Potency [14] | Potency [11]

[Cl][Pt-2]([Cl])([Cl])[Cl]
active: Potency [14] 34.5 µM
inactive: Potency [1] | Potency [2] | Potency [3] | Potency [4] | Potency [5] | Potency [6] | Potency [12] | Potency [7] | Potency [13] | Potency [8] | Potency [9] | outcome [10]

O=C(O)CN(CCN(CC(=O)O)CC(=O)O)CC(=O)O
inactive: viability change, negative = cytotoxic [1] 4.5% [at 3.26 µM] | Potency [15] | activity change, negative = inhibition [3] 2.84% [at 3.27 µM] | activity change, negative = cytotoxicity [4] 0.173% [at 3.27 µM] | viability change, negative = cytotoxic [5] 3.2% [at 3.27 µM] | viability change, negative = cytotoxic [16] -2.72% [at 3.27 µM] | activity change [6] 0.474% [at 3.27 µM, stronger effect = higher value] | activity change, negative = inhibition [17] 12.7% [at 3.27 µM] | activity change, negative = cytotoxicity [7] -0.833% [at 3.27 µM] | activity change, negative = cytotoxicity [13] 0.439% [at 3.32 µM] | activity change, negative = cytotoxicity [8] 2.74% [at 3.27 µM] | cAMP activity change [10] -0.412% [at 3.27 µM] | activity change, negative = inhibition [14] 1.34% [at 3.27 µM] | activity change, negative = cytotoxicity [11] 0.548% [at 3.27 µM]

O=c1c(O)c(-c2ccc(O)cc2O)oc2cc(O)cc(O)c12
inactive: Potency [1] | Potency [2] | Potency [4] | Potency [5] | Potency [6] | Potency [8] | Potency [9] | Potency [14]
active: Potency [16] 45.7 µM

Cc1nc(-c2ccc(Cl)cc2)oc1COC(C)(C)C(=O)O
inactive: Potency [1] | Potency [15] | Potency [3] | Potency [4] | Potency [5] | Potency [16] | Potency [6] | Potency [17] | Potency [12] | Potency [18] | Potency [7] | Potency [8] | Potency [14] | Potency [11]

CC1=CCC(=C(C)C)CC1
inactive: Potency [1] | Potency [2] | Potency [3] | Potency [4] | Potency [16] | Potency [6] | Potency [17] | Potency [7] | Potency [13] | Potency [8] | Potency [9] | Potency [11]

CCCCCCCCCCCC(=O)OCC(C)OC(=O)CCCCC(=O)O (stereo unspecified)
inactive: Potency [1] | Potency [2] | Potency [3] | Potency [4] | Potency [16] | Potency [6] | Potency [12] | Potency [7] | Potency [13] | Potency [8] | Potency [9] | outcome [10] | Potency [14] | Potency [11]
